The target in one experiment is Albumin (Bos taurus) (UniProt P02769). Put plainly: bovine serum albumin binders on microarray, profiling panel, artefact control for SMM control protein annotation, biochemical, small-molecule microarray, Alexa647 label, 635/667 nm fluorescence (AID 1118).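 Further: score merges 667 nm emission intensity and signal-to-noise per printed compound spot.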 The note with it: BSA-A647 binding, fluorescence 635 nm, higher = more signal.
Experiment [1] is described as follows: small-molecule microarray binders of probe aXIP, primary screen, biochemical, NeuroSMM set, 635/667 nm fluorescence (AID 1119).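 Further: probe is the protein aXip251-270 applied at 1 µg/mL to compound-printed slides; binding of probe to printed compounds measured as 667 nm fluorescence plus signal to noise.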 The note with it: higher = more signal, called active from +8 up or from −8 down.
Experiment [2] is described as follows: small-molecule binders of probe aNOTCH3, primary screen, biochemical, small-molecule microarray, 635/667 nm fluorescence (AID 1120).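 Further: probe is a biotin-tagged antibody raised against NOTCH3 rather than NOTCH3 protein; score merges spot fluorescence near 667 nm with spot signal to noise.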 As to conditions: higher = more signal.
Experiment [3] is described as follows: small-molecule binders of probe aNOTCH2, primary screen, biochemical, small-molecule microarray, 635/667 nm fluorescence (AID 1121).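 Further: score merges feature fluorescence read at 667 nm with its signal to noise.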 The note with it: higher = more signal.
Experiment [4] concerns the target Carbonic anhydrase 2 (Homo sapiens) (UniProt P00918). Put plainly: CAII small-molecule binders, profiling panel, biochemical, small-molecule microarray, Alexa647-labelled CAII (AID 1122). As to conditions: CAII-A647 binding fluorescence, higher = more signal.
Experiment [5] can be described thus: COS7 lysate on small-molecule microarray, probe aHis, 635 nm (AID 1123).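 Further: z-score combines 667nm fluorescence intensity with signal-to-noise per printed compound spot.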 The note with it: COS7 cell lysate, fluorescence, higher = more signal.
The nature of experiment [6]: compound binding in COS7 lysate, probe aLAP1, primary screen, cell lysate, small-molecule microarray (AID 1124).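 Further: lysate comes from COS7 cells expressing LAP1 and is applied at 0.3 µg/mL; score merges spot fluorescence near 667 nm with signal-to-noise over triplicate slides.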 The note with it: probe aLAP1, fluorescence, higher = more signal.
Another experiment deals with Sam68 (KHDRBS1). Put plainly: Sam68 small-molecule binders, primary screen, biochemical, small-molecule microarray, 635 nm fluorescence (AID 1125).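 Further: score merges 667 nm channel intensity with signal to noise over triplicate slides.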 The note with it: small-molecule microarray binding, higher = more signal.
Experiment [7] relates to Chordin-like protein 2 (CHRDL2). Put plainly: CHRDL2 small-molecule binders, primary screen, biochemical, small-molecule microarray, 635 nm fluorescence (AID 1126).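 Further: printed compound slides probed with Chrdl2 protein at 4 µg/mL for 1 h at 4 C; score merges 667 nm emission intensity with signal to noise over three replicate slides.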 The note with it: small-molecule microarray binding, fluorescence 635 nm; higher = more signal.
Experiment [8] deals with Concanavalin-A (Canavalia ensiformis) (UniProt P02866). Nature of the experiment: ConA small-molecule binders, primary screen, artefact control for SMM control protein annotation, biochemical, small-molecule microarray, Alexa647 label, 635 nm (AID 1127).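 Further: z combines 667 nm emission intensity with signal-to-noise across three replicate slides.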 As to conditions: ConA-A647 binding fluorescence, higher = more signal.
Sequence of Concanavalin-A (Canavalia ensiformis) (P02866 whole entry, looked up): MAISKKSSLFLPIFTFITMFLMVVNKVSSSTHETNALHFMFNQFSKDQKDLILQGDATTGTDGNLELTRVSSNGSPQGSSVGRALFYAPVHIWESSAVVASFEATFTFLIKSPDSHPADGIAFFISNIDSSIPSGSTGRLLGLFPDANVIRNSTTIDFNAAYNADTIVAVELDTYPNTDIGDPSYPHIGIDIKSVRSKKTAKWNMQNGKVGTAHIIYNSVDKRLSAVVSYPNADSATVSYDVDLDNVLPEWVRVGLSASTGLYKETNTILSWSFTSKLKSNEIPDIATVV

SMILES strings stand for the structures. The source made the active and inactive calls.

Sequence of Albumin (Bos taurus) (P02769 whole entry, looked up): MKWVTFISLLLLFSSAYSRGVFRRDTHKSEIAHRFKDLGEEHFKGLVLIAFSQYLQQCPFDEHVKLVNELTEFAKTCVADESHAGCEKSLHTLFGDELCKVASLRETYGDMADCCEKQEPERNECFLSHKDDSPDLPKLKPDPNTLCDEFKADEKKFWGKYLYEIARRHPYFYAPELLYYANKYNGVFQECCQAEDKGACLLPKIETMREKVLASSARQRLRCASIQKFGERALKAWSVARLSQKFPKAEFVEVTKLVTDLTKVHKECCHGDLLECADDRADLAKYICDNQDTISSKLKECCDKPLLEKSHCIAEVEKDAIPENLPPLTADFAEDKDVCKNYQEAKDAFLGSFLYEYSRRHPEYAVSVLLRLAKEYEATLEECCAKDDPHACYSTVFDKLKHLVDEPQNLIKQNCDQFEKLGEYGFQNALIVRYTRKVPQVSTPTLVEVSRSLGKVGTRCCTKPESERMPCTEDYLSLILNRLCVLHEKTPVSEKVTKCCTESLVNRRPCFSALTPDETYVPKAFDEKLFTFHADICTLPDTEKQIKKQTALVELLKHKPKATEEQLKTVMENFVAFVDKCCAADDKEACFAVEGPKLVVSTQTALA

As to `CC(C)NC(=O)[C@@]1(C)c2ccccc2C(=O)N(C(C)C)[C@H]1c1ccc(CO)cc1`, the composite z-score is 0.177 in the experiment with Albumin (Bos taurus); -0.471 in [2]; -0.132 in [3]; 0.541 in experiment [4]; 2.61 in experiment [5]; -0.217 in experiment [6]. For the same compound, the composite z-score in the experiment with Sam68 (KHDRBS1) was 0.121; in [7] it was -2.33; in experiment [8], -0.233. Also, the composite Z-score in [1] was 0.22 (inactive).
Take `C=C[C@@H](C)[C@H](OC(=O)Nc1ccc(SC)cc1)c1ccc(OCCO)cc1`: the composite z-score with Albumin (Bos taurus) is -0.145; in [2] it was 0.132; in experiment [3], -0.259; in experiment [4], 0.449; in [5], 0.476; in experiment [6] it was -0.0181. Also, the results for the composite z-score (with Sam68 (KHDRBS1); in [7]; in [8]) were -0.867, -0.61 and -0.345, respectively. Further, in experiment [1], the composite Z-score is -0.109 (inactive).
As to `CC(C)(C)OC(=O)CC[C@]1(C(=O)N2CCOCC2)N=C(c2ccc(OCCCO)cc2)O[C@H]1c1ccccc1`, the composite z-score with Albumin (Bos taurus) is 0.969; in [2], 0.116; in [3] it was -0.17; in experiment [4] it was 0.834; in experiment [5] it was 2.75; in experiment [6] it was 0.135. The results for the composite z-score (with Sam68 (KHDRBS1); in experiment [7]; in experiment [8]) were 1.02, -0.267 and 0.838, respectively. Moreover, the composite Z-score in [1] was -0.131 (inactive).
For `CC(C)(C)OC(=O)CC[C@@]1(C(=O)O)N=C(c2ccc(OCCCO)cc2)O[C@@H]1c1ccccc1`, the composite z-score in the experiment with Albumin (Bos taurus) was 0.273; in [2], -0.1; in experiment [3] it was -0.0037; in [4], 0.824; in experiment [5], 1.98; in experiment [6] it was -0.021. The composite z-score is 0.721 in the experiment on Sam68 (KHDRBS1), -0.811 in experiment [7] and 0.335 in experiment [8]. Besides, the composite Z-score in experiment [1] is -0.204 (inactive).
Consider `COCCCNC(=O)[C@@]1(Sc2ccc(C)cc2)CC(=O)N(Cc2cc(C(F)(F)F)cc(C(F)(F)F)c2)[C@@H]1c1ccc(CO)cc1`, for which the composite z-score was 0.734 in the experiment with Albumin (Bos taurus); 0.0562 in experiment [2]; -0.0136 in [3]; 0.703 in experiment [4]; 2.41 in experiment [5]; 1.1 in [6]. The composite z-score in the experiment on Sam68 (KHDRBS1) turned out to be 1.21; in experiment [7], 0.749; in experiment [8] it was 0.715. Further, the composite Z-score in experiment [1] was 1.14 (inactive).
`CC1CC/C=C\[C@H]2OC34C=CCN(c5ccc6ccccc6c5)C(=O)[C@H]3N(C(CO)C(C)C)C(=O)[C@@H]4C2C(=O)O1` (stereo not given in full): the composite z-score with Albumin (Bos taurus) is 0.912; in experiment [2], -0.125; in experiment [3], -0.125; in [4], 0.786; in experiment [5], 1.07; in experiment [6] it was 0.407. Moreover, the values for the composite z-score (in the experiment with Sam68 (KHDRBS1); in [7]; in experiment [8]) were 0.0645, -0.315 and 0.0601, respectively. The composite Z-score in experiment [1] is 0.142 (inactive).
On to `NC(=O)NCC#Cc1ccc2c(c1)[C@]1(C(=O)N2)[C@H](C(=O)Nc2nc3ccccc3s2)[C@H]2C(=O)O[C@H](c3ccccc3)[C@H](c3ccccc3)N2[C@@H]1c1ccc(O)cc1`, for which the composite z-score with Albumin (Bos taurus) was -0.0229; in experiment [2], 0.114; in [3], 0.103; in experiment [4], 0.0856; in experiment [5], -0.482; in experiment [6], 0.274. The composite z-score came out at 0.846 in the experiment on Sam68 (KHDRBS1), 0.402 in experiment [7] and 1.07 in experiment [8]. Also, in experiment [1], the composite Z-score is 0.157 (inactive).
As to `COc1ccc(NC(=O)O[C@H]2[C@H](OC(=O)Nc3ccc4c(c3)OCO4)[C@@H](OC(=O)Nc3ccc4c(c3)OCO4)[C@@H](OC)O[C@@H]2CO)cc1`, the composite z-score with Albumin (Bos taurus) was 0.837; in experiment [2] it was 0.121; in [3], -0.0116; in [4], 0.442; in experiment [5], 2.71; in experiment [6], 0.714. Further, the figures for the composite z-score (in the experiment with Sam68 (KHDRBS1); in experiment [7]; in experiment [8]) were 1.29, 0.143 and 1.11, respectively. For the same compound, the composite Z-score in experiment [1] was 0.622 (inactive).
Take `CC=CC(O)C1C=CC2C(=O)N(C)C(=O)C2N1Nc1ccc([N+](=O)[O-])cc1[N+](=O)[O-]` (stereo not given): the composite z-score with Albumin (Bos taurus) is 0.9; in experiment [2] it was -0.0932; in experiment [3], -0.0351; in experiment [4] it was 0.834; in experiment [5], 1.08; in [6], 0.146. For the same compound, the composite z-score in the experiment with Sam68 (KHDRBS1) was -0.52; in experiment [7], 0.001; in experiment [8] it was 0.458. Further, in [1], the composite Z-score was 0.236 (inactive).
As for `C=CC1c2cc(O)c(OC)cc2CCN1Cc1sc2ccccc2c1Cl` (stereo not given), the composite z-score with Albumin (Bos taurus) was 0.854; in [2], 0.177; in [3] it was -0.0772; in experiment [4] it was 0.79; in experiment [5] it was 1.46; in experiment [6], 0.381. Moreover, the composite z-score in the experiment with Sam68 (KHDRBS1) came out at 0.807; in experiment [7], 0.575; in experiment [8], 0.859. Besides, the composite Z-score in experiment [1] is -0.967 (inactive).
With `CCOC(=O)C[C@H]1[C@H](OC(=O)Cc2ccc3c(c2)OCO3)[C@@H](NC(=O)Cc2ccc(OC)cc2)c2cc(OCCCO)ccc2N1C(=O)c1ccccc1`, the composite z-score is 0.793 with Albumin (Bos taurus); -0.141 in experiment [2]; -0.0502 in experiment [3]; 0.461 in experiment [4]; 0.682 in experiment [5]; -0.0207 in experiment [6]. The composite z-score in the experiment on Sam68 (KHDRBS1) was 1.01; in experiment [7], -0.353; in experiment [8], 0.277. Also, the composite Z-score in [1] was -0.0539 (inactive).
For `[N-]=[N+]=Nc1ccccc1C[C@@]1(C(=O)O)N=C(c2ccc(OCCCO)cc2)O[C@@H]1c1ccccc1`, the composite z-score with Albumin (Bos taurus) was 0.952; in experiment [2] it was 0.0208; in experiment [3], -0.0895; in experiment [4], 0.799; in experiment [5] it was 2.76; in experiment [6] it was 0.45. The figures for the composite z-score (with Sam68 (KHDRBS1); in experiment [7]; in experiment [8]) were 1.03, -0.777 and 1.15, respectively. Besides, the composite Z-score in experiment [1] is 0.77 (inactive).
As for `CC(C)C(O)C1C=CC2C(=O)N(C)C(=O)C2N1Nc1ccccc1` (stereo not given), the composite z-score was determined as 1.04 in the experiment with Albumin (Bos taurus); 0.585 in experiment [2]; 0.45 in [3]; 0.812 in experiment [4]; 1.86 in [5]; 1.01 in experiment [6]. The values for the composite z-score (in the experiment on Sam68 (KHDRBS1); in experiment [7]; in experiment [8]) were 1.12, 0.164 and 0.871, respectively. Further, the composite Z-score in [1] was 0.469 (inactive).
As to `COc1ccc(C(O)C2C=CC3C(=O)N(c4ccccc4)C(=O)C3N2Nc2ccccc2)cc1OCc1ccccc1` (stereo not given), the composite z-score is 0.853 in the experiment with Albumin (Bos taurus); 0.505 in [2]; -0.0798 in [3]; 0.503 in experiment [4]; 3.06 in experiment [5]; 0.0392 in experiment [6]. Besides, the composite z-score was 1.31 with Sam68 (KHDRBS1), -0.356 in experiment [7] and 1.09 in [8]. The composite Z-score in experiment [1] was 0.153 (inactive).

For the origin of these results see PubChem BioAssay.
